In PubChem BioAssay AID594 (National Center for Advancing Translational Sciences (NCATS), 2007):
Hit rate of the full screen: of about 59,000 compounds, about 30 (0.05%) were called active. Cut-off read from the data, not from the text of the source: active = max dye-equivalent concentration above about 11 nM; inconclusive = between about 1.1 nM and that limit; inactive = weaker than that. What follows is part of a selection rich in actives, with near analogues and random picks from the rest.

Assay: qHTS Assay for Spectroscopic Profiling in Rhodamine Spectral Region
Conditions: Rhodamine-region fluorescence, 547/598 nm, Tris buffer
Text: NIH Molecular Libraries Screening Centers Network [MLSCN] NIH Chemical Genomics Center [NCGC] […] Occasionally, the artifactual effect may originate from the compound#s own spectral or other biophysical properties which generally tend to track its assay concentration. Pre-screening/profiling the library with respect to the compounds# spectral properties should help one exclude false positives early on. While the most informative fluorescent profiling data set is obtained by performing a full excitation and emission scan of each well by using a monochromator-based plate reader, such an approach is practical only on a very limited scale as scanning each well requires long time. An alternative approach, applied here, is to perform plate reader scans using selected excitation and emission wavelength pairs to generate a multidimensional relational database that correlates compound concentration and the respective relative fluorescence intensity at a given wavelength set. A standard curve of rhodamine present on each plate as six-point concentration series, was used to compute a normalized fluorescence response, termed dye-equivalent concentration, for each compound at each concentration.
NCGC Assay Protocol Summary: Buffer: 100 mM Tris buffer, pH 8.0 Dye standard plate: The wells in columns 1 through 4 of a Kalypsys polypropylene 1536-well compound plate were filled with standard solutions of fluorophore corresponding to the spectral region of interest. Solutions of rhodamine were placed in the following wells: E1, F1: 3 mM, E2, F2: 300 uM, E3, F3: 30 uM, E4, F4: zero (DMSO), G1, H1: 3 uM, G2, H2: […], G3, H3: 300 nM, G4, H4: zero (DMSO). Assay Steps: Six uL of buffer were dispensed to 1536-well Greiner black plates. Compounds and dye standards (23 nL) were transferred via Kalypsys PinTool. The plates were incubated for 15 min at room temperature, and then read on ViewLux (Perkin-Elmer) High-throughput CCD imager using 547 nm and 598 nm excitation and emission filter set. Keywords: NIH Roadmap, MLSCN, MLI, MLSMR, qHTS, NCGC, Rhodamine , Fluorescent Profiling.

Max dye-equivalent concentration, inactive:
Nc1nnnn1/N=C/c1cccs1, C/C(O)=C\c1nc(=O)c2c(C)cc(C)nc2n1-c1ccccc1, O=C(Nc1ccc2c(c1)OCCO2)C1CCCN(c2ncccn2)C1 (stereo unspecified), CC(=O)c1ccc(-n2nnnc2SCC(=O)N2CCN(C(=O)c3ccco3)CC2)cc1, Nc1nc(N)c2[nH]c(CNc3ccc(C(=O)O)cc3)nc2n1, CCNc1ncc2ncc(=O)n(Cc3cccc(OC)c3)c2n1, Nc1nonc1-c1noc(-c2ccc(Br)o2)n1, CCCC(=O)Nc1nnc(CC(=O)OCC)s1, CCCCCOC(=O)NCCOC(=O)Nc1ccc(C(=O)OCC)cc1, OCc1n[nH]c(CO)n1, CC(=O)OCc1cc2cc(C)ccc2[nH]c1=O, CC(C)NC(=O)N1CC[C@@]2(CCCN(C(=O)c3cccc(F)c3)C2)C1, O=C(Nc1nc2cc3c(cc2s1)OCCO3)c1cccc(S(=O)(=O)N2CCOCC2)c1, CN(C)c1ncc2nc(-c3ccc(F)cc3)c(=O)n(Cc3ccc(F)cc3)c2n1, O=C(O)[C@@H]1CCCN1c1ncnc2sc3c(c12)CCC3, Cc1ccc(CN2C(=O)CCC2C(=O)NCCCN2CCCCC2C)cc1 (stereo unspecified), O=C(Nc1c(-c2ccccc2)nc2c(Br)cc(Br)cn12)c1ccco1, CC(C)C(=O)N1CCN(CCN=CC2=C(O)CC(c3ccco3)CC2=O)CC1 (stereo unspecified), CCOP1(=O)C=C(C(C)(C)C)OC1c1ccc(F)cc1 (stereo unspecified), CCOC(=O)c1sc(NC(=O)CSc2nnc(-c3ccco3)o2)c(C(=O)OCC)c1C, COc1ccc(CC(=O)n2nc(-c3cccnc3)nc2N)cc1, CCO/C([O-])=N/c1c[n+](N2CCOCC2)no1, CCC(=O)Nc1sc(C(=O)N2CCCCC2)c(C)c1C#N, CCOC(=O)N1CCN(C(=O)c2cc3c(ccc4ccccc43)oc2=O)CC1, O=C(CN1CCN(c2ccccn2)CC1)NCc1cccs1, CC1=NCCN1S(=O)(=O)c1ccc(Br)c(C)c1, CN(CC(=O)NC1CCCCC1)S(=O)(=O)c1ccc(Br)s1, CCOC(=O)N1CCN(S(=O)(=O)c2cc(Br)cc3c2N(C(=O)C2CC2)CC3)CC1, Cc1ccc2nc(CC(=O)c3ccc4ccccc4c3)c(=O)[nH]c2c1, O=C(Nc1ccc(NC(=O)c2cccs2)cn1)c1ccco1, CC1(C)CC(O)C(CCC(O)c2ccccc2)C(C)(C)N1 (stereo unspecified)
